We go through 28 compounds from PubChem BioAssay (NCI).

Assay [1] can be described thus: NCI Yeast Anticancer Drug Screen. Data for the rad50 strain (AID 155).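 Also: 0% = growth of vehicle-only cultures of the same strain.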 The settings on record: S. cerevisiae rad50 strain growth inhibition; at 50.0 µM; stronger effect = higher value. An outline of the steps: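 Cells are treated with compound, grown, and their growth is then scored against vehicle-only cultures of the same repair-deficient yeast strain.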
Assay [2] can be described thus: NCI Yeast Anticancer Drug Screen. Data for the mec2-1 strain (AID 157). The settings on record: S. cerevisiae mec2-1 strain, at 50.0 µM, stronger effect = higher value. The method, boiled down:
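Test agents were screened against the mec2-1 yeast strain, with defined DNA repair or cell cycle alteration. Growth was scored as inhibition against vehicle-only controls.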

Assay [3] is described as follows: NCI Yeast Anticancer Drug Screen. Data for the sgs1 mgt1 strain (AID 161).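 Also: 0% = growth of cultures given vehicle only.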 The settings on record: S. cerevisiae sgs1 mgt1 strain, at 50.0 µM, stronger effect = higher value. An outline of the steps: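 Mutant yeast exposed to compound; growth scored against vehicle-only wells.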
Assay [4] in a line: NCI Yeast Anticancer Drug Screen. Data for the cln2 rad14 strain (AID 165).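 Also: 0% = growth equal to vehicle treated cultures.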 The settings on record: S. cerevisiae cln2 rad14 strain, at 50.0 µM, stronger effect = higher value. The method, boiled down: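 Growth of compound-exposed yeast (cln2 rad14 genotype) measured and expressed as inhibition relative to vehicle.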
The nature of assay [5]: NCI Yeast Anticancer Drug Screen. Data for the bub3 strain (AID 167). The settings on record: S. cerevisiae bub3 mutant strain, at 50.0 µM, stronger effect = higher value. The method, boiled down:
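Part of a panel of yeast mutants defective in DNA damage repair or cell cycle regulation. Each strain is grown with compound, and inhibition is calculated relative to solvent-treated cultures.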

Assay [6] is described as follows: NCI Yeast Anticancer Drug Screen. Data for the mlh1 rad18 strain (AID 175). To be noted: S. cerevisiae mlh1 rad18 strain growth inhibition; at 50.0 µM; stronger effect = higher value. An outline of the steps: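 In this whole-cell yeast screen, a strain with altered DNA damage repair is challenged with compound, and its growth is measured against matched vehicle-treated controls.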

Compounds without any hit were thinned out: in the full panel of roughly 79,000, 15% have a hit. Unmarked numbers belong to inactive results. Activity calls are given as the source filed them. Rule as the data show it: active = growth inhibition above about 70%; inactive = the rest.

As to `O=C(NCc1ccccc1)/C(=C/c1ccccc1)NC(=O)c1ccccc1`, the growth inhibition in assay [1] is -33.1%; in assay [2], -31.4%; in assay [3], -33.9%; in assay [4] it was -7.2%; in assay [5], -12.3%; in assay [6] it was -42.5%.
Regarding `CC(C)NC(=O)OCc1c(COC(=O)NC(C)C)c(-c2ccc(Cl)cc2)n2c1CCC2`, the growth inhibition was -29.6% in assay [1]; -23.7% in assay [2]; -26.1% in assay [3]; 9.25% in assay [4]; -6.75% in assay [5]; -24.4% in assay [6].
As for `NC(=S)c1c(N)n(C2OC(CO)C(O)C2O)c2ncnc(N)c12` (stereo not drawn), the growth inhibition in assay [1] was 7.2%; in assay [2], -9.7%; in assay [3] it was 7.1%; in assay [4], -3.15%; in assay [5], -5.5%; in assay [6] it was 2.55%.
`CC(C)OCC(CCl)OC(=O)Nc1ccccc1` (stereo not drawn): the growth inhibition in assay [1] is 49.1%; in assay [2], 11.2%; in assay [3], 27.4%; in assay [4], -29.1%; in assay [5], 35.1%; in assay [6], 31.7%.
As for `COc1cccc(C(=O)NNC(=O)c2cccc3ccccc23)c1`, the growth inhibition in assay [1] is -47.2%; in assay [2], -59.1%; in assay [3] it was -26.8%; in assay [4], -10.4%; in assay [5], -34.2%; in assay [6] it was -20.9%.
`O=[N+]([O-])c1ccc(-c2nc(N(CCO)CCO)c3ccccc3n2)o1`: the growth inhibition was 41.8% in assay [1]; 69.8% in assay [2]; 88.8% (active) in assay [3]; 72.5% (active) in assay [4]; 25.1% in assay [5]; 66.8% in assay [6].
As to `CC(=O)Oc1c(Cl)cccc1-c1ccccc1`, the growth inhibition was 35.3% in assay [1]; 10.9% in assay [2]; 28.1% in assay [3]; 5.4% in assay [4]; 7.5% in assay [5]; 13.4% in assay [6].
In the case of `COC(CCCl)c1ccc(Cl)cc1` (stereo not drawn), the growth inhibition in assay [1] is 4.7%; in assay [2] it was -43%; in assay [3], -10.8%; in assay [4] it was -4.5%; in assay [5] it was -5.35%; in assay [6], 26.8%.
Take `CCCCOC(=O)c1ccccc1O`: the growth inhibition was 9.35% in assay [1]; -0.8% in assay [2]; -13.8% in assay [3]; -3.05% in assay [4]; 0.85% in assay [5]; 20.5% in assay [6].
Consider `CC1(C)CC(=O)C=C(N)C1`, for which the growth inhibition is 7.35% in assay [1]; -16.5% in assay [2]; 1.05% in assay [3]; 14.2% in assay [4]; -4.7% in assay [5]; 5.45% in assay [6].
For `NCCCN1CCCC1=O`, the growth inhibition in assay [1] is -20.1%; in assay [2] it was -21.3%; in assay [3], -14.8%; in assay [4], 1.8%; in assay [5], -23.3%; in assay [6], -15.1%.
Regarding `C=C(C)[C@@H]1CC[C@]2(CO)CC[C@]3(C)[C@H](CC[C@@H]4[C@@]5(C)CC[C@H](O)C(C)(C)[C@@H]5CC[C@]43C)[C@@H]12`, the growth inhibition in assay [1] is 15.6%; in assay [2], -4.3%; in assay [3], -18.1%; in assay [4] it was 11.8%; in assay [5], -11.7%; in assay [6], 29.1%.
On to `Cc1ccc(S(=O)(=O)CCCl)cc1`, for which the growth inhibition in assay [1] is 6.8%; in assay [2], -7.35%; in assay [3] it was -21.9%; in assay [4] it was -31.2%; in assay [5] it was 5.3%; in assay [6], 7.85%.
On to `COC(=O)C1=C(C)C(=O)CC1`, for which the growth inhibition was 16.7% in assay [1]; -1.5% in assay [2]; 11.8% in assay [3]; -11.9% in assay [4]; 13.9% in assay [5]; 14.2% in assay [6].
With `COC(=O)Cc1cc(COC(C)=O)ccc1C`, the growth inhibition is 0.05% in assay [1]; 0% in assay [2]; -0.7% in assay [3]; -57% in assay [4]; -17.2% in assay [5]; -7.8% in assay [6].
Regarding `CCNCC(C)(C)O`, the growth inhibition is 7.7% in assay [1]; -3.8% in assay [2]; 5.5% in assay [3]; 8.35% in assay [4]; -0.5% in assay [5]; 27.8% in assay [6].
On to `COc1ccc(C(=O)C(=O)c2ccccc2)cc1`, for which the growth inhibition in assay [1] is 26.6%; in assay [2] it was 34.1%; in assay [3] it was 31.9%; in assay [4], 1.85%; in assay [5], 11.1%; in assay [6] it was 33.5%.
Take `CCNC(=O)OCCc1c2ccccc2nc2ccccc12`: the growth inhibition in assay [1] is 51.4%; in assay [2], 36.5%; in assay [3], 42.4%; in assay [4], 36.1%; in assay [5] it was 12.7%; in assay [6] it was 54.2%.
In the case of `O=C(CCl)Nc1ccccc1SCc1cc(Cl)cc2c1OCOC2`, the growth inhibition in assay [1] was -5.7%; in assay [2], -16.4%; in assay [3], 21.6%; in assay [4] it was 22.9%; in assay [5] it was 13.6%; in assay [6], -8.9%.
On to `C/C(=N\O)c1ccccn1`, for which the growth inhibition in assay [1] is -7.6%; in assay [2], -16.4%; in assay [3], -17.9%; in assay [4] it was 1.15%; in assay [5] it was -8.85%; in assay [6], 1.45%.
For the compound `O=Cc1c(O)c2ccccc2[nH]c1=O`, the growth inhibition in assay [1] was -0.95%; in assay [2] it was 1.35%; in assay [3], -1.55%; in assay [4], 9.5%; in assay [5] it was 4.2%; in assay [6] it was 3.85%.
Turning to `COc1nc(Nc2cccc(C(F)(F)F)c2)nc(OC)n1`, the growth inhibition in assay [1] is 8.5%; in assay [2], -8%; in assay [3], 15.4%; in assay [4], 7.9%; in assay [5] it was 23.2%; in assay [6], 6.25%.
Turning to `C(=C\c1ccncc1)/c1ccncc1`, the growth inhibition in assay [1] was 27.9%; in assay [2], -7.2%; in assay [3], 6.45%; in assay [4], -0.55%; in assay [5], 7.8%; in assay [6], 23.6%.
In the case of `OCC1CCC(O)C(CO)N1` (stereo not drawn), the growth inhibition was -6.65% in assay [1]; -29.6% in assay [2]; -22.7% in assay [3]; 8.85% in assay [4]; -16.2% in assay [5]; -15.8% in assay [6].
With `CC(=O)NC(CCc1ccc(Cl)c(Cl)c1)c1cccc(O)c(=O)c1` (stereo not drawn), the growth inhibition in assay [1] was 88.9% (active); in assay [2], 92% (active); in assay [3] it was 86% (active); in assay [4] it was 63.7%; in assay [5] it was 82.5% (active); in assay [6], 88.9% (active).
Take `Cc1ccc(S(=O)(=O)Oc2ccc3sc4c(CO)ccc(NCCN(C)C)c4c(=O)c3c2)cc1`: the growth inhibition in assay [1] is 6.05%; in assay [2], 26.4%; in assay [3], 12.2%; in assay [4], 21.6%; in assay [5], 22.4%; in assay [6], 1.55%.
In the case of `CC(=O)c1cccc(N(C)S(=O)(=O)c2ccc(C)cc2)c1`, the growth inhibition in assay [1] is 47.6%; in assay [2], 7.1%; in assay [3] it was 21.8%; in assay [4] it was -31.2%; in assay [5], 45.1%; in assay [6], 37.9%.
As for `Nc1ccc(F)c(Cl)c1F`, the growth inhibition was -11% in assay [1]; -7.8% in assay [2]; -14.3% in assay [3]; -24.8% in assay [4]; -1.75% in assay [5]; -1.8% in assay [6].
